# ALR H2O2 inh: inhibitors of human ALR sulfhydryl oxidase, primary screen, biochemical, H2O2 detection, HRP-luminol luminescence, single point | FAD-linked sulfhydryl oxidase ALR (Homo sapiens), P55789 | purified ALR, DTT oxidation | inhibition, % (concentration not given with the values) | hit rate 3.8% among 290,000;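 active = mean replicate inhibition above about 79%, with every replicate also reaching it, limit read from the data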
# Target sequence (P55789 whole entry, looked up): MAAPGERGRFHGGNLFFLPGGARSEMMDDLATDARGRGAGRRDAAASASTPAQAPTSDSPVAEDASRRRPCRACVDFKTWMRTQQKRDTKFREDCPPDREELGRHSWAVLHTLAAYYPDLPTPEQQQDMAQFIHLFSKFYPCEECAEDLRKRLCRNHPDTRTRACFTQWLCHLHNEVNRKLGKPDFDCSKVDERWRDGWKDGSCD
# PREPL inh: PREPL enzyme inhibitors, primary screen, biochemical, fluorescence polarization; Prolyl endopeptidase-like (Homo sapiens), Q4J6C6; recombinant PREPL, fluorescence polarization activity-based probe; inhibition, % at 5.96 µM; hit rate 0.68% among 320,000; AID 2751, 2010; in the data active = inhibition above about 43%;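 note: 0% = enzyme with DMSO and 100% = wells lacking enzyme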
# CHT allo act: CHT positive allosteric modulators, primary screen, cell-based, membrane potential dye, choline EC20. B-score at 10 µM. hit rate 0.49% among 310,000. High affinity choline transporter 1 (Homo sapiens), Q9GZV3. CHT-expressing cells; active compounds read high; LV-AA mutant CHT in HEK293 cells;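 active = initial fluorescence not abnormally high and integrated response B-score, plate-corrected, over 3 SD above library mean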
# AI-2 QS modul: Vibrio harveyi AI-2 quorum sensing modulators, primary screen, JMH597 strain, luminescence/OD600 ratio; Vibrio harveyi JMH597 AI-2 luminescence/OD600 ratio, 9 h; active compounds read low; strain lacks LuxN and CqsS sensors; 0 = neutral-control median; activity change, % at 7.5 µM; hit rate 0.4% among 300,000; in the data active = activity change below about -75%, passing the limit was not always enough;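 note: luminescence divided by OD600 gain over 9 h not by final OD600 alone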
# CHT block: inhibitors of human choline transporter CHT. High affinity choline transporter 1 (Homo sapiens), Q9GZV3. CHT-expressing cells, membrane potential dye, choline response; active compounds read low. AID 488975, 2010. hit rate 0.86% among 310,000. B-score at 10 µM;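 active = B-score over 3 SD under the library average, and starting fluorescence ratio not unusually high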;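 note: choline stimulus applied at its EC90 after an EC20 pre-addition; B-score computed on integrated fluorescence ratio after choline addition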
# CHT inh conf: CHT inhibitors, confirmation, cell-based, membrane potential dye, duplicate. shares compounds with CHT block. CHT-expressing cells, choline membrane potential dye; LV-to-AA substituted CHT, HEK293 cells. CHT activity remaining % of control (active compounds read low), % at 10 µM. hit rate 70% among 2,400;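 active = choline transporter activity left, mean of duplicates at 10 µM, below buffer-only control mean minus 3 SD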;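 note: depolarization triggered by choline at its EC90 following an EC20 pre-addition; 0% = hemicholinium-3 full block and 100% = buffer-only control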
# HEK293 MPD ctr: membrane potential effects in parental HEK293, counter-screen for CHT inhibitor project, cell-based, membrane potential dye. AID 493222, 2011. shares compounds with CHT block. hit rate 4% among 2,400. choline response; active = decrease or increase beyond buffer ±3SD. membrane potential ratio readout (active if shifted either direction beyond buffer ±3SD; no single direction) at 10 µM;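 note: parental cells lack the transporter so any hit is non-specific; ratio is peak minus trough fluorescence over baseline after EC90 choline challenge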
# The depositor's hits bear a star; i = inactive; ? = inconclusive; · = not tested or not shown. Only some compounds are listed: those with a hit (about 5% of all), similar ones and a draw of the others.
SMILES,ALR H2O2 inh,PREPL inh,CHT allo act,AI-2 QS modul,CHT block,CHT inh conf,HEK293 MPD ctr
CCn1c(SCc2nc(-c3ccc(Cl)cc3)no2)nnc1-c1ccco1,-12,-7,i,-38,-13*,3.1%*,i
N#Cc1nc(COc2ccc(F)cc2)oc1N1CCC(Cc2ccccc2)CC1,-11,-35,i,7,i,·,·
Cc1cnc(NC(=O)CC2CCCC2)s1,-7,-3,i,3,i,·,·
Cc1ccc(-n2nc3c(=O)n(CCCC(=O)NCc4ccco4)nc(C)c3c2C)cc1,·,13,i,14,i,·,·
CC(C)[C@H]1C(=O)Nc2ccccc2N1C(=O)N[C@@H](Cc1ccccc1)C(=O)N[C@H](Cc1ccccc1)C(=O)O,-9,9,i,6,-7.2*,i,i
Fc1ccc(NC(=S)Nc2ccc(F)c(Cl)c2)cc1Cl,9,2,i,11,-6.1*,36%*,i
COCCN1CC(CNC(=O)c2cc(COc3ccccc3SC)on2)CC1=O (stereo unspecified),-2,7,i,-1,i,·,·
CN(C)CCCn1c(=O)n(C2CCCCC2)c(=O)c2c3c(sc21)CCCCC3,4,17,i,-3,-8*,36%*,i
COc1ccc(S(=O)(=O)NNc2nc(C)cc(C)n2)cc1[N+](=O)[O-],-2,19,i,6,i,·,·
N#Cc1ccc(C2=NC(C(F)(F)F)(C(F)(F)F)c3c(n(Cc4ccco4)c(=O)[nH]c3=O)N2)cc1,96*,9,i,20,-11*,57%*,i
CC1CCN(CC(O)COc2ccc(OCC(O)CN3CCC(C)CC3)cc2)CC1 (stereo unspecified),1,-7,i,13,-10*,5.8%*,i
COc1c(O)cc(O)c2c(=O)cc(-c3ccccc3)oc12,·,10,·,·,·,·,·
CCC(=O)Nc1cc(Cl)ccc1N1CCN(C(=O)CC)CC1,-6,10,i,2,-8.1*,67%*,i
Cc1nn(-c2nnc(NCc3ccccc3)nn2)c(C)c1Br,-45,-1,i,12,-5.3*,i,i
COC(C[C@@H]1O[C@@H]1C(=O)COCc1ccccc1)OC,·,·,·,0,·,·,·
CCCc1nnc(NC(=O)c2nc(S(=O)(=O)Cc3ccc(C)cc3)ncc2Cl)s1,9,3,i,5,-7.4*,7.6%*,i
Cc1ccc(NS(=O)(=O)c2ccc(C3CCCCC3)cc2)cc1,2,-49,i,23,i,·,·
c1nc(NCC2CCCO2)c2[nH]cnc2n1 (stereo unspecified),-11,9,i,19,i,·,·
Oc1ccc(Br)cc1/C=N/n1c(-c2ccccc2)n[nH]c1=S,67,9,i,33,i,·,·
CNC(=O)c1[nH]cnc1C(=O)Nc1ccccn1,1,-2,i,-5,i,·,·
Cc1ccc(S(=O)(=O)N2[C@@H](c3ccc(F)cc3)C(C(=O)O)=CC[C@H]2c2ccc(Cl)cc2)cc1,17,-11,i,·,i,·,·
COc1ccc(CN=C(Nc2ccccc2)SC2CC(=O)N(C)C2=O)cc1 (stereo unspecified),-3,0,i,23,-5.5*,i,i
CCOC(=O)c1cc(C#N)c(N2CCCNCC2)nc1C(F)(F)F,-8,-29,i,27,i,·,·
CC(C)(C)C(=O)NNC(=O)c1cc2sccc2s1,-6,8,i,15,-5.8*,i,i
COCCSc1nc(N)c(NC(=O)c2ccco2)c(=O)[nH]1,-16,-5,i,30,i,·,·
SMILES,ALR H2O2 inh,PREPL inh,CHT allo act,AI-2 QS modul,CHT block,CHT inh conf,HEK293 MPD ctr
Cc1ccc2nc3sc(C(=O)N4CCCc5ccccc54)c(N)c3cc2c1,-11,18,i,13,i,·,·
O=C(NC(Cc1ccccc1)C(=O)O)/C(=C/c1ccc([N+](=O)[O-])cc1)NC(=O)c1ccccc1Br (stereo unspecified),?,2,i,12,i,·,·
CN1Cc2sc(N)c(C#N)c2CC1(C)C,-3,25,i,14,-9*,33%*,i
COc1ccc(Cl)cc1NC(=O)C[n+]1cccc(C)c1,-13,12,i,11,-8.1*,40%*,i
COc1ccccc1/C=C/C=N/NC(=O)c1cc(-c2ccc(C)o2)[nH]n1,-3,2,i,3,-17*,i,i
Cc1ccc(S(=O)(=O)NC2=C(N3CCN(Cc4ccccc4)CC3)C(=O)c3ccccc3C2=O)cc1,-44,5,i,28,-5.5*,71%*,i
Cc1ccccc1NC(=O)c1ccc(C)c(S(=O)(=O)NCc2cccnc2)c1,-2,10,i,1,-7.2*,27%*,i
OC(CNC1Cc2ccccc2C1)c1ccccc1 (stereo unspecified),-3,2,i,15,-5.2*,52%*,i
O=C(Cn1nc(C(F)(F)F)cc1C1CC1)NCc1ccccc1F,·,2,i,11,-5.8*,65%*,i
COc1ccccc1OCC(=O)NCCS(=O)(=O)N1CCN(c2ccccc2)CC1,22,-13,i,19,-6.9*,58%*,i
CC(=O)Nc1cc(-c2ccc(F)cc2)[nH]n1,26,0,i,7,i,·,·
CC(/C=C1\SC(=S)N(CC(=O)O)C1=O)=C\c1ccccc1,11,0,i,8,-6*,40%*,i
CCN(CC)S(=O)(=O)N1CCC(C(=O)NCc2ccc(C)cc2)CC1,-3,2,i,30,i,·,·
CCCCCCNC(=O)c1cccc(-c2ccc(C)c3ccccc23)n1,9,12,i,32,-12*,i,i
Cc1ccc(/C=C2\SC(=S)N(c3c(C)n(C)n(-c4ccccc4)c3=O)C2=O)cc1,36,18,i,18,-5.4*,60%*,i
CC(C)[C@H](NS(=O)(=O)c1ccccc1)C(=O)OCC(=O)Nc1cccc(S(N)(=O)=O)c1,4,-10,·,·,·,·,·
COCC(=O)NC1CCN(S(=O)(=O)c2cccc(C(C)=O)c2)CC1,3,-1,i,21,-5.1*,i,i
O=C(c1cnn2c(C(F)(F)F)cc(-c3cccs3)nc12)N1CCN(Cc2ccccc2)CC1,7,-42,i,-4,-5.5*,57%*,i
Fc1ccccc1CCNc1c2c(nc3ncnn13)CCCC2,-2,19,i,29,-6.9*,63%*,i
